# Data reported in article PMC7862700, “An all-to-all approach to the identification of sequence-specific readers for epigenetic DNA modifications on cytosine”.
# Columns and labels:
# Experiment in all cases: DAPPL (digital affinity profiling via proximity ligation, sequencing); 10 mM Tris-HCl pH 7.5, 50 mM NaCl, 1 mM DTT, 4% glycerol, room temperature, 30 min; GST-TFs on glutathione beads, 16-mer random dsDNA library, 0.1% formaldehyde crosslink after washing; high values mean tight binding
# [1] = biological target: T1, FEV (Homo sapiens, UniProt Q99581 1-238); conditions: protein: recombinant; tags: N-terminal GST; dsDNA, one strand shown
# T1 sequence: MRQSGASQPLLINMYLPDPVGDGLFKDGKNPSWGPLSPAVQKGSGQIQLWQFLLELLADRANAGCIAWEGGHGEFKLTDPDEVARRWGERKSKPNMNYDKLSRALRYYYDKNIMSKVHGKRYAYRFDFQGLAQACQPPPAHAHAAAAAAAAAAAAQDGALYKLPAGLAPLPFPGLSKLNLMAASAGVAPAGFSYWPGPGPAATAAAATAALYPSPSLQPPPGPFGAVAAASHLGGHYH
# Outline: (§1)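 The binding signal reported is, for every hexamer, its read frequency for a factor over its read frequency for the tag-only sample. Reads came from pools of yeast-expressed, GST-fused human transcription factors on glutathione beads, barcoded with DNA and mixed with that sample, which were incubated with 200 nmole of a random double-stranded 16-mer DNA library in Tris/NaCl/DTT/glycerol buffer at room temperature for 30 min. After washing, the pools were crosslinked with 0.1% formaldehyde, proximity-ligated with BsaI/T4 ligase for 1 h at 37 °C, PCR-amplified and sequenced on an Illumina NextSeq500.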
# [2] = biological target: ETV5 (Homo sapiens, UniProt P41161 1-510); conditions: protein: recombinant; tags: N-terminal GST; dsDNA, one strand shown
# Sequence of ETV5 (P41161 whole entry): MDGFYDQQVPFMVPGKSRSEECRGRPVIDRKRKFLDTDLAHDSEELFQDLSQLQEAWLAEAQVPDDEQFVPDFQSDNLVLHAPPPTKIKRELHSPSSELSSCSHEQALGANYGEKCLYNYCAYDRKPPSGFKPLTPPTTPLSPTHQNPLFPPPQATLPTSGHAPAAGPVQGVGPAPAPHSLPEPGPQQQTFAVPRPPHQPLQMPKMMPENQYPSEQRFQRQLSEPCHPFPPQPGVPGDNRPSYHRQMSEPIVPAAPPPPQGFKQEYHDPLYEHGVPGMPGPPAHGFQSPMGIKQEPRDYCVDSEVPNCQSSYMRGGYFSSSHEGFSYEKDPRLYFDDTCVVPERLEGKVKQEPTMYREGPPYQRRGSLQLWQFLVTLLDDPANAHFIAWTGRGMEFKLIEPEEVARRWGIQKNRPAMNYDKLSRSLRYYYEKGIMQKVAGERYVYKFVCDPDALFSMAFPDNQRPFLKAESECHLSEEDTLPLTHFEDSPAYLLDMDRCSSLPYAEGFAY
# Outline: as §1
# [3] = biological target: HSF1 (Homo sapiens, UniProt Q00613 1-529); conditions: protein: recombinant; tags: N-terminal GST; chain copies: 3; dsDNA, one strand shown
# Sequence of HSF1 (Q00613 whole entry): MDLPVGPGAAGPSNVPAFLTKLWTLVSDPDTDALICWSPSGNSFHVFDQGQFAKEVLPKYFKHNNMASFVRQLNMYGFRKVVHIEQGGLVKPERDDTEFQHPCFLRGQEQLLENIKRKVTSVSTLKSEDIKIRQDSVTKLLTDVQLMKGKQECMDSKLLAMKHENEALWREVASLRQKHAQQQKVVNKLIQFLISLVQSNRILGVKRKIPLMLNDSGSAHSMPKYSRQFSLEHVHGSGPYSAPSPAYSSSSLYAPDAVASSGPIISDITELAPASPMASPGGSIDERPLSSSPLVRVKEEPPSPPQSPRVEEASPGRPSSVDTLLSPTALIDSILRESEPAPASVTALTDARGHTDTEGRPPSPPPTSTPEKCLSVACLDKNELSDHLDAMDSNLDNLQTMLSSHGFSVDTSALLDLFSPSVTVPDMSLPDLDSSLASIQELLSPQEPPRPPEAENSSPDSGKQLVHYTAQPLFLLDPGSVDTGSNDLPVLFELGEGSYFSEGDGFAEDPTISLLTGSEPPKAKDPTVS
# Outline: as §1
# [4] = biological target: T2, SPIC (Homo sapiens, UniProt Q8N5J4 1-248); conditions: protein: recombinant; tags: N-terminal GST; dsDNA, one strand shown
# T2 sequence: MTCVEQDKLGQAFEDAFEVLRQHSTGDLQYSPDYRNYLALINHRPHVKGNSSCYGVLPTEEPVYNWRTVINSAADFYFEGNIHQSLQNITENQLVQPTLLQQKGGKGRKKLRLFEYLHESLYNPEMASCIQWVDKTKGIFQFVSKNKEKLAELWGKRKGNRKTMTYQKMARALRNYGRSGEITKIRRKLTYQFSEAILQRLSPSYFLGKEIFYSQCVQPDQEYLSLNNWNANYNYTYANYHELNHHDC
# Outline: as §1
# [5] = biological target: ELF4 (Homo sapiens, UniProt Q99607 1-663); conditions: protein: recombinant; tags: N-terminal GST; dsDNA, one strand shown
# Sequence of ELF4 (Q99607 whole entry): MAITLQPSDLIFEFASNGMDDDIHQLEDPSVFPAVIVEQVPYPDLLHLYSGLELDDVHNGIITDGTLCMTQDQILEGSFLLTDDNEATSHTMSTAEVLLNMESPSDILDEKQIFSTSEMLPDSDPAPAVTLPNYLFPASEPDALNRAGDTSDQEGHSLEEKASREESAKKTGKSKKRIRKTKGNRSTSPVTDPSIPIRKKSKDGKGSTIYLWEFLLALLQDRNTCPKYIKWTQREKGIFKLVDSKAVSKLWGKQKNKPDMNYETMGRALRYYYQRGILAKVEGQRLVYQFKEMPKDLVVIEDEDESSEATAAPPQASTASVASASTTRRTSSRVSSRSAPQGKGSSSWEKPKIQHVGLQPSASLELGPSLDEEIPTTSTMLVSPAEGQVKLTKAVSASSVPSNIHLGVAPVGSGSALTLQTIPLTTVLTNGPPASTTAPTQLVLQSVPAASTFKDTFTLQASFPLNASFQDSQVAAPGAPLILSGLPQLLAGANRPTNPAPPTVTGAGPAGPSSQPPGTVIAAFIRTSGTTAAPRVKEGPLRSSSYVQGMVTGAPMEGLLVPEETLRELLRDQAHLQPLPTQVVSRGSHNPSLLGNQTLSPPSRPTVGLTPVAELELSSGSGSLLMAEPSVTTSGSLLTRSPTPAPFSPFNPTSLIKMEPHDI
# Outline: as §1
# [6] = biological target: T3, ELK4 (Homo sapiens, UniProt P28324-2 1-405); conditions: protein: recombinant; tags: N-terminal GST; dsDNA, one strand shown
# T3 sequence: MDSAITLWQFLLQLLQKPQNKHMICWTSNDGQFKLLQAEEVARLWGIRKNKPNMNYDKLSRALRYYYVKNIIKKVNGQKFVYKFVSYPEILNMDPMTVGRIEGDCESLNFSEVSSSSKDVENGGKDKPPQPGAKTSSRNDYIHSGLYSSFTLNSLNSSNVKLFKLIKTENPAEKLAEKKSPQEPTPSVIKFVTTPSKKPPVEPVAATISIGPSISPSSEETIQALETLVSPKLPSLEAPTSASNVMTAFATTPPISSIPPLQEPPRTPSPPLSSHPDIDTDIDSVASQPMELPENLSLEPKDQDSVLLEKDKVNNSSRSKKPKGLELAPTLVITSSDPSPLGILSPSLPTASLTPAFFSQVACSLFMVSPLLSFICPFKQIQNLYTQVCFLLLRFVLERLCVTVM
# Outline: as §1
# [7] = biological target: T4, ETV2 (Homo sapiens, UniProt O00321 1-342); conditions: protein: recombinant; tags: N-terminal GST; dsDNA, one strand shown
# T4 sequence: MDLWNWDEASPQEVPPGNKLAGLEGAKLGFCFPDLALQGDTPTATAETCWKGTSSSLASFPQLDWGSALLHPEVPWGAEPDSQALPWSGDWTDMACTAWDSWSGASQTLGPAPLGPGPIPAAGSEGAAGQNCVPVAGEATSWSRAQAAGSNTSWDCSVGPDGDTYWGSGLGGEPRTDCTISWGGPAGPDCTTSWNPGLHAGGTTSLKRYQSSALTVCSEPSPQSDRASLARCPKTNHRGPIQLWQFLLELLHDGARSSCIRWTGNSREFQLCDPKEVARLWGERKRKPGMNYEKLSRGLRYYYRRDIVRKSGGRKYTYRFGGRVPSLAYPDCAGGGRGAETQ
# Outline: as §1
# [8] = biological target: T5, ELF3 (Homo sapiens, UniProt P78545 1-371); conditions: protein: recombinant; tags: N-terminal GST; dsDNA, one strand shown
# T5 sequence: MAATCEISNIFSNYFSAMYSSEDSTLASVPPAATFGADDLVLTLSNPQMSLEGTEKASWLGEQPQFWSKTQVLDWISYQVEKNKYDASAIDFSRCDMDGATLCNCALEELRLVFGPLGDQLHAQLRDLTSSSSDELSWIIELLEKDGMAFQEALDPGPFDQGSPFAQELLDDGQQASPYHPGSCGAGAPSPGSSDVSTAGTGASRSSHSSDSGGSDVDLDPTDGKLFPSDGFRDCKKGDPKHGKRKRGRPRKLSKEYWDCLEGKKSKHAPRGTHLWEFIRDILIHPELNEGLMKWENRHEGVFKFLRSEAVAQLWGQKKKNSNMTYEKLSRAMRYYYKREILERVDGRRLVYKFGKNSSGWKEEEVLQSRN
# Outline: as §1
# [9] = biological target: CRX (Homo sapiens, UniProt O43186 1-299); conditions: protein: recombinant; tags: N-terminal GST; dsDNA, one strand shown
# Sequence of CRX (O43186 whole entry): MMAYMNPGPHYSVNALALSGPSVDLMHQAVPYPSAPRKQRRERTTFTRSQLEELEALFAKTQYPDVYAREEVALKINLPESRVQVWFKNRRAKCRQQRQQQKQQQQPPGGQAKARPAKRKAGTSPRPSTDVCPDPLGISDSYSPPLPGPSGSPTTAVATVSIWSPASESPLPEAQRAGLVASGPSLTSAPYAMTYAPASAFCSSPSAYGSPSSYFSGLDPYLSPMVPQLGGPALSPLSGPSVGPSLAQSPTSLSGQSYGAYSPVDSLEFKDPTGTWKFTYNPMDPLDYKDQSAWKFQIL
# Outline: as §1
# [10] = biological target: ETV1 (Homo sapiens, UniProt P50549 1-477); conditions: protein: recombinant; tags: N-terminal GST; dsDNA, one strand shown
# Sequence of ETV1 (P50549 whole entry): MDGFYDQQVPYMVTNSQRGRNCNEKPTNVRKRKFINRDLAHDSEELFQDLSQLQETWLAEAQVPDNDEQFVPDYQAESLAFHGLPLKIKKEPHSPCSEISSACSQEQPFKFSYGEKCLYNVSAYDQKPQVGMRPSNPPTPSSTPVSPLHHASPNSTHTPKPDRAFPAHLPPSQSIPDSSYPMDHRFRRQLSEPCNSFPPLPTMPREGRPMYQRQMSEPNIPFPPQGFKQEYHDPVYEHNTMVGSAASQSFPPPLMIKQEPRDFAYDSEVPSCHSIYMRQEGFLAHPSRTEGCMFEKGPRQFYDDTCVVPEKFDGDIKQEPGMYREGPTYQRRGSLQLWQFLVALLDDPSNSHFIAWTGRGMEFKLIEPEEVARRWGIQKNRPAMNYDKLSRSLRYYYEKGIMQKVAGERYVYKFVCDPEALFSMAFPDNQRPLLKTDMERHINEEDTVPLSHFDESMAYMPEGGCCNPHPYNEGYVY
# Outline: as §1
# [11] = biological target: T6, ERF (Homo sapiens, UniProt P50548 1-548); conditions: protein: recombinant; tags: N-terminal GST; dsDNA, one strand shown
# T6 sequence: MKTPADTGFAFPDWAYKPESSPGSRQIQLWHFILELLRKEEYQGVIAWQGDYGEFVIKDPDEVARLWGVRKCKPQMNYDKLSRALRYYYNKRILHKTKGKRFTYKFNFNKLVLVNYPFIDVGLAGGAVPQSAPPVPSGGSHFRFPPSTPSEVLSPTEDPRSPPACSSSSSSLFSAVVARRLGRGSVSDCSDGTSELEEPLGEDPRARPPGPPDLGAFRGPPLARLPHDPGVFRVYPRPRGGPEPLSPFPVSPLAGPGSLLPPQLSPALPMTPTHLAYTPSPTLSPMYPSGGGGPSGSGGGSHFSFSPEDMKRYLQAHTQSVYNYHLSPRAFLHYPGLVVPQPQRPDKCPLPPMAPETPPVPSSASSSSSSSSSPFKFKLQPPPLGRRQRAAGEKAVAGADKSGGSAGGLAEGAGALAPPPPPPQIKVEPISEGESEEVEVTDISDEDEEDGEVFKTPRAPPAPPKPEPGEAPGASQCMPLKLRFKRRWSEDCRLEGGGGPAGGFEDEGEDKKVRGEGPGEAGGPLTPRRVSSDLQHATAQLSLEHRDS
# Outline: as §1
# [12] = biological target: T7, ETV3L (Homo sapiens, UniProt Q6ZN32 1-361); conditions: protein: recombinant; tags: N-terminal GST; dsDNA, one strand shown
# T7 sequence: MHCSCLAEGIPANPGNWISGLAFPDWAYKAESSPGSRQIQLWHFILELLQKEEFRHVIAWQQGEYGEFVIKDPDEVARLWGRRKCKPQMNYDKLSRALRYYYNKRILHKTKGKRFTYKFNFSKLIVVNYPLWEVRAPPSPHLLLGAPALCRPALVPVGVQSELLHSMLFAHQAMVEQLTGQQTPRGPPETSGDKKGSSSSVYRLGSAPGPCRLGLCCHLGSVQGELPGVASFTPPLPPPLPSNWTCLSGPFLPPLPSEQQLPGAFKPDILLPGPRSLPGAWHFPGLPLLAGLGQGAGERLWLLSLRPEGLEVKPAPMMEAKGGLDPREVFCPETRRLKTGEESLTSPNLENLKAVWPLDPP
# Outline: as §1
# [13] = biological target: T8, ETS2 (Homo sapiens, UniProt P15036 1-469); conditions: protein: recombinant; tags: N-terminal GST; dsDNA, one strand shown
# T8 sequence: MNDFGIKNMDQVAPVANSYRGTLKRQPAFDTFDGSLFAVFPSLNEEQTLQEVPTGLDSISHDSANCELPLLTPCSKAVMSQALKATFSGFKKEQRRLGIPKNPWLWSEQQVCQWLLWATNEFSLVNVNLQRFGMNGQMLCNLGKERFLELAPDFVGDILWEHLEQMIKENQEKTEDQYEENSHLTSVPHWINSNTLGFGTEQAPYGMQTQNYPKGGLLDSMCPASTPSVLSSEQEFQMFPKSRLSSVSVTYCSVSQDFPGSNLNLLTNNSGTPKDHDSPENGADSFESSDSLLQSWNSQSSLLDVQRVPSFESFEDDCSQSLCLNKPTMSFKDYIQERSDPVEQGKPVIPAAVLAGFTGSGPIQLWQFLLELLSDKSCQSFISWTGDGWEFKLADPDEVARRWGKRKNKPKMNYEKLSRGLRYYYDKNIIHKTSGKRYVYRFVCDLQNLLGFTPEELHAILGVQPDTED
# Outline: as §1
# [14] = biological target: T9, SPDEF (Homo sapiens, UniProt O95238 1-335); conditions: protein: recombinant; tags: N-terminal GST; dsDNA, one strand shown
# T9 sequence: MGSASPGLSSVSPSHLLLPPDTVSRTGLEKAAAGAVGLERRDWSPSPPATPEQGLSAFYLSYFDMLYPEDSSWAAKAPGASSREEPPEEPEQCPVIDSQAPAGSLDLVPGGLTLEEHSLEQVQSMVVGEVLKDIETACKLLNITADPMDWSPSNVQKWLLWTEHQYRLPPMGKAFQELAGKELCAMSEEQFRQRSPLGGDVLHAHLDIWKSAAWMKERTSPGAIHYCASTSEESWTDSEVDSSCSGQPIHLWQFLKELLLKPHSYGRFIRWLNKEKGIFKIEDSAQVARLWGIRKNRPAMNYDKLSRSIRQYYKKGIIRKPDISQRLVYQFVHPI
# Outline: as §1
# [15] = biological target: T10, ETV7 (Homo sapiens, UniProt Q9Y603 1-341); conditions: protein: recombinant; tags: N-terminal GST; dsDNA, one strand shown
# T10 sequence: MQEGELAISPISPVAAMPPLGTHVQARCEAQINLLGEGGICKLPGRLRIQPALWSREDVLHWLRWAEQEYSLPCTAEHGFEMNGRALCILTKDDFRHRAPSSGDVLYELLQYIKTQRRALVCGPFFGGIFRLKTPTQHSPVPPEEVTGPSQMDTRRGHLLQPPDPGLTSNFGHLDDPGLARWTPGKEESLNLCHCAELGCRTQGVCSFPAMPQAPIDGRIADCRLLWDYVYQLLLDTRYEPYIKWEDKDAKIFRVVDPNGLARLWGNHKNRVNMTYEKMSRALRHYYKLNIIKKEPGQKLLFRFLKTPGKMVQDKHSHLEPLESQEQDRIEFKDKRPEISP
# Outline: as §1
# [16] = biological target: T11, ELF5 (Homo sapiens, UniProt Q9UKW6-2 1-255); conditions: protein: recombinant; tags: N-terminal GST; dsDNA, one strand shown
# T11 sequence: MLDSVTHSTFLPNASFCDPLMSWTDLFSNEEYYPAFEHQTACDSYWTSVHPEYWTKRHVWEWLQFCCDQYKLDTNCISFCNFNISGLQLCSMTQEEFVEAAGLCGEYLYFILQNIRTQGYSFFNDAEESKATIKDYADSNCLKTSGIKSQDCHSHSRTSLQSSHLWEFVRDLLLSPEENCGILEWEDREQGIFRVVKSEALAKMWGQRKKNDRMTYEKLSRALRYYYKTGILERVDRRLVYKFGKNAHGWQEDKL
# Outline: as §1
# [17] = biological target: T12, ETV3 (Homo sapiens, UniProt P41162-2 1-143); conditions: protein: recombinant; tags: N-terminal GST; dsDNA, one strand shown
# T12 sequence: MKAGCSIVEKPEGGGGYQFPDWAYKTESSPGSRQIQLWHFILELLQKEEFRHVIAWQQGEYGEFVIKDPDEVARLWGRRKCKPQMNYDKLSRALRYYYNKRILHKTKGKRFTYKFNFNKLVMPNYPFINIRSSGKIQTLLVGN
# Outline: as §1
# [18] = biological target: ETV6 (Homo sapiens, UniProt P41212 1-452); conditions: protein: recombinant; tags: N-terminal GST; dsDNA, one strand shown
# Sequence of ETV6 (P41212 whole entry): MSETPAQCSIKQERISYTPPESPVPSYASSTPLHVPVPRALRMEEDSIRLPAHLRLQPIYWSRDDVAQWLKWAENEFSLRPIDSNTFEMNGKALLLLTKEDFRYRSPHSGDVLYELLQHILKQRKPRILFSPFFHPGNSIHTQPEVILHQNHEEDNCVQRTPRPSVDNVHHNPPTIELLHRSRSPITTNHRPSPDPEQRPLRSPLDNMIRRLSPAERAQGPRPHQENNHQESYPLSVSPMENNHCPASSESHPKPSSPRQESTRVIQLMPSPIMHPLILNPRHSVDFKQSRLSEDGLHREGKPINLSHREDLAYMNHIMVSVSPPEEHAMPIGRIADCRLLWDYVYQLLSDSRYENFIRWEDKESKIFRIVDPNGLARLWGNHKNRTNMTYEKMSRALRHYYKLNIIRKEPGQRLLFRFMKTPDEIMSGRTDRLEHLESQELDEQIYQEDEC
# Outline: as §1
sequence,measurement,setting,value
CGACTA,binding signal,[1],"1.31 fold enrichment (6-mer frequency, TF over GST control)"
same,binding signal,[2],"1.25 fold enrichment (6-mer frequency, TF over GST control)"
same,binding signal,[3],"1.52 fold enrichment (6-mer frequency, TF over GST control)"
same,binding signal,[4],"1.47 fold enrichment (6-mer frequency, TF over GST control)"
same,binding signal,[5],"1.48 fold enrichment (6-mer frequency, TF over GST control)"
same,binding signal,[6],"1.58 fold enrichment (6-mer frequency, TF over GST control)"
same,binding signal,[7],"1.49 fold enrichment (6-mer frequency, TF over GST control)"
same,binding signal,[8],"1.41 fold enrichment (6-mer frequency, TF over GST control)"
same,binding signal,[9],"1.52 fold enrichment (6-mer frequency, TF over GST control)"
same,binding signal,[10],"1.4 fold enrichment (6-mer frequency, TF over GST control)"
same,binding signal,[11],"1.31 fold enrichment (6-mer frequency, TF over GST control)"
same,binding signal,[12],"1.52 fold enrichment (6-mer frequency, TF over GST control)"
same,binding signal,[13],"1.38 fold enrichment (6-mer frequency, TF over GST control)"
same,binding signal,[14],"1.37 fold enrichment (6-mer frequency, TF over GST control)"
same,binding signal,[15],"1.31 fold enrichment (6-mer frequency, TF over GST control)"
same,binding signal,[16],"1.34 fold enrichment (6-mer frequency, TF over GST control)"
same,binding signal,[17],"1.21 fold enrichment (6-mer frequency, TF over GST control)"
same,binding signal,[18],"1.28 fold enrichment (6-mer frequency, TF over GST control)"
